# According to PubChem BioAssay:
# Active and inactive are the calls of the source. No rule for the calls is given here.
# Target: Pantothenate synthetase (Mycobacterium tuberculosis (strain ATCC 25618 / H37Rv)) (UniProt P9WIL5)
# Assay: Recombinant Mtb pantothenate synthetase (PanC) inhibitors, coupled enzyme, confirmatory (AID 375);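 also: 0% = full reaction with vehicle and 100% = no enzyme background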
# Settings: coupled enzyme assay; at 10 µM, stronger effect = higher value
# Chain of Pantothenate synthetase (Mycobacterium tuberculosis (strain ATCC 25618 / H37Rv)) (P9WIL5 whole entry, looked up): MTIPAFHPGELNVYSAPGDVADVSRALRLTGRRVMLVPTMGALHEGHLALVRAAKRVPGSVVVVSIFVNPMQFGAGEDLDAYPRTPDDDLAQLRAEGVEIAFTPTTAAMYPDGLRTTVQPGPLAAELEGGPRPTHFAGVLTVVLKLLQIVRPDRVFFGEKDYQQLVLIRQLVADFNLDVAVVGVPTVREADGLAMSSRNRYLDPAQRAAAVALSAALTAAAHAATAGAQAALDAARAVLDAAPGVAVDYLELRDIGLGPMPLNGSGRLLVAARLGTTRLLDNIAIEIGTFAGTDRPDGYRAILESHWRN
row,SMILES,inhibition
1,Cc1cc(C(=O)Nc2cccnc2)no1,0% (inactive)
2,CCOCCCNC(=O)C1CC(=O)N(C2CCCC2)C1 (stereo not given),2% (inactive)
3,COc1ccc(NC(=O)CSc2ccccn2)cc1OC,0% (inactive)
4,Cc1cc(OC(=O)N2CCOCC2)cc(C)c1Cl,0% (inactive)
5,CCCCN(CCCNC(=O)C1CCN(S(=O)(=O)CC)CC1)c1ccccc1,0% (inactive)
6,COCCNC(=O)CN1CCN(C(c2ccccc2)c2ccccc2)CC1,2% (inactive)
7,CCCCC(CC)Cn1c2nc3ccccc3nc2c2c(=N)oc(C)nc21 (stereo not given),7% (inactive)
8,COc1cc(C2Oc3cc(C4Oc5cc(O)cc(O)c5C(=O)C4O)ccc3OC2CO)ccc1O (stereo not given),0% (inactive)
9,O=C(c1ccccc1Cl)N1CCc2ccccc2C1,0% (inactive)
10,CCOC(=O)Cc1nnc(Nc2cccc(O)c2)c2ccccc12,9% (inactive)
11,Cn1c(=O)[nH]c(=O)c2c1nc(N1CCNCC1)n2Cc1cccc2ccccc12,8% (inactive)
12,CC(C)CC(OC(=O)c1cccs1)C(=O)NCc1ccco1 (stereo not given),0% (inactive)
13,CCOc1ccc2nc(SCC(=O)N3CCCCCC3)c(C#N)cc2c1,0% (inactive)
14,c1cnn(-c2cc(N3CCOCC3)ncn2)c1,0% (inactive)
15,COC(=O)c1ccccc1S(=O)(=O)NC(=O)c1ccccc1,0% (inactive)
16,O=C(O)CCNc1nc(-c2ccccc2)nc2ccccc12,3% (inactive)
17,COc1cccc(-c2cc(C(F)(F)F)nc(NCc3ccco3)n2)c1,0% (inactive)
18,CCN1C(=C2C(=O)c3ccccc3C2=O)C=Cc2ccccc21,0% (inactive)
19,CC(C)N=c1cc2n(-c3ccc(Cl)cc3)c3ccccc3nc-2cc1Nc1ccc(Cl)cc1,0% (inactive)
20,COc1ccc(CCNc2oc(COc3ccc(F)cc3)nc2C#N)cc1,0% (inactive)

row,SMILES,inhibition
1,O=C(CSc1nnc(-c2ccco2)n1CC1CCCO1)NC1CCCC1 (stereo not given),0% (inactive)
2,COc1ccc(CCn2c(N)c(C#N)c3nc4ccccc4nc32)cc1OC,0% (inactive)
3,C=COCCNC(=O)Nc1ccc(Cl)c(Cl)c1,0% (inactive)
4,CCC(=O)O[C@]1(C(=O)CCl)[C@@H](C)C[C@H]2[C@@H]3CCC4=CC(=O)C=C[C@]4(C)[C@@]3(F)[C@@H](O)C[C@@]21C,0% (inactive)
5,COc1ccc(CCNC(=O)c2cnc3scc(C)n3c2=O)cc1OC,0% (inactive)
6,CCOc1ccccc1N(CC(=O)N1CCOCC1)S(=O)(=O)c1ccccc1,0% (inactive)
7,COC(=O)c1cc(Br)c(=O)n(CCc2ccc(F)cc2)c1,0% (inactive)
8,COc1ccc2c(C(F)(F)F)cc(=O)oc2c1C,1% (inactive)
9,CCn1cc(C(=O)O)c(=O)c2ccc(C)nc21,0% (inactive)
10,COc1oc(-c2ccccc2)nc1C(F)(F)F,0% (inactive)
11,O=S(=O)(NCc1ccco1)c1cccc2cccnc12,1% (inactive)
12,CCOC(=O)c1c(C)oc2ccc(NS(=O)(=O)c3ccc4c5c(cccc35)C(=O)N4)cc12,3% (inactive)
13,COc1ccc(-n2ncc3c(NCc4ccc5c(c4)OCO5)ncnc32)cc1,0% (inactive)
14,Cc1ccc(S(=O)(=O)CC2CSc3nnc(C)c(=O)n32)cc1 (stereo not given),0% (inactive)
15,O=c1n(CCCN2CCN(c3cccc(Cl)c3)CC2)nc2ccccn12,0% (inactive)
16,CCNC(=O)C1CC(=O)N(Cc2ccc3c(c2)OCO3)C(=Nc2ccc(F)cc2)S1 (stereo not given),0% (inactive)
17,CN1CCN(CC#CCC(O)(c2ccccc2)C2CCCC2)CC1 (stereo not given),0% (inactive)
18,Cc1cccc(NC(=O)CCCCCN2C(=O)c3ccccc3C2=O)n1,0% (inactive)
19,CCN(CC)CCOC(=O)c1cccc(OC)c1,0% (inactive)
20,CC(=O)c1cccc(N(CC(=O)N2CCCC2)S(C)(=O)=O)c1,0% (inactive)
